# Like-named read-outs stand apart in the source and are kept apart here. Screen size: about 13,000 compounds; about 3,200 (25%) showed an effect of 50% or more. Some of the results follow.
# System: P. falciparum stage V gametocytes
# Parameters: BacTiter-Glo ATP luminescence viability of purified stage V gametocytes in 384-well plates, per cent inhibition versus DMSO
# Conditions: 48 h, 5 µM, inhibitor
SMILES,% Inhibition [%],% Inhibition (% Inhibition) [%]
Cc1cc(N2CCCCC2)nc2ccc(NC(=O)c3cncc(Br)c3)cc12 [TCMDC-124421],17.06,–
CCCCCC1c2[nH]c3ccccc3c2CCN1C(=O)OCc1ccccc1 (stereo not drawn) [TCMDC-134554],-7.791,–
COCCCC1C(=O)OC2CCCC21 (centres unmarked) [TCMDC-131981],9.495,–
CC1(C)N=C(N)N=C(N)N1c1cccc(C(F)(F)F)c1 [TCMDC-124504],-28.24,–
CCCCCCN(C(=O)OCc1ccccc1)C1CCN(C(=O)OC(C)(C)C)CC1C(=O)OCC (centres unmarked) [TCMDC-140339],26.28,–
CC(=O)Nc1nc(C(=O)Nc2ccc(-c3ccc(-c4nc5ccc(F)cc5[nH]4)cc3)cc2)cs1 [TCMDC-136779],1.328,–
COc1ccc(-c2nc3cccnc3n2CC(=O)Nc2c(C)cc(C)cc2C)c(OC)c1 [TCMDC-135284],61.51,–
Oc1c(Br)cc2oc3c(c2c1CNCc1ccccc1)CCCC3 [TCMDC-124248],19.71,–
CCOc1ccccc1CNc1nccc(NCCc2cn(C)c3ccccc23)n1 [TCMDC-135123],47.81,–
CCCc1cc(OC)c(C[C@H]2c3cc(O)c(Cl)cc3CCN2C)cc1OC [TCMDC-137779],20.32,–
Cc1cccc2[nH]c(-c3cccc(-c4ccc(NC(=O)c5cccnc5)cc4)c3)nc12 [TCMDC-136929],-10.6,–
O=C(Nc1ccc(OC2CCN(Cc3ccc(F)cc3)C2)c(Cl)c1)c1cccs1 (stereo not drawn) [TCMDC-133757],50.68,–
CCCCCN1CCN(Cc2cccc(NC(=O)c3ccc(Cl)c(Cl)c3)c2)CC1 [TCMDC-134616],-65.82,–
Cc1cc2c3c(N)nc(N)nc3ccc2n1C(C)C [TCMDC-137864],-11.65,–
Cc1c(C)c2c(c(C)c1O)CC[C@](C)(C(=O)N1CCC(CCN3CCC(c4c[nH]c5ccccc45)CC3)CC1)O2 [TCMDC-139891],102.8,–
O=C(/C=C/c1ccc(Cl)c(Cl)c1)NCCCCCN1CCC(C(=O)Nc2ccc3c(c2)OCO3)CC1 [TCMDC-136127],-2.985,–
CC(=O)Nc1ccc(CN2CCC(N(C)c3cc(NC(=O)c4cccc(F)c4)ccn3)CC2)cc1 [TCMDC-134981],-20.16,–
Cn1nc(C(F)(F)F)c(-c2ccc(F)cc2)c1NC(=O)Nc1ccc(F)cc1 [TCMDC-124506],65.51,–
O=C(/C=C/c1ccc(C(F)(F)F)cc1)NCCCCCN1CCN(C(=O)Nc2ccc(Cl)c(Cl)c2)CC1 [TCMDC-136094],-8.361,–
COc1ccc(CN2CCC(CNCCc3ccccc3Cl)CC2)cc1 [TCMDC-141343],21.62,–
COc1cc2ncnc(Nc3ccc(Br)c(Cl)c3)c2cc1OC [TCMDC-131909],14.07,–
O=C(Nc1ccc(S(=O)(=O)N2CCCC2)cc1)c1cc(-c2cccnc2)nc2ccc(Cl)cc12 [TCMDC-124359],-22.21,–
Cc1cccc(Nc2nccc(NCC(O)c3cccc(C(F)(F)F)c3)n2)c1 (stereo not drawn) [TCMDC-136582],10,–

SMILES,% Inhibition [%],% Inhibition (% Inhibition) [%]
CCCCN(CCCC)CCCN(CCCN(CCCC)CCCC)c1cc(C)nc(Nc2ccc3cc(Br)ccc3c2)n1 [TCMDC-138005],117,–
NC(=NCCc1ccc(Cl)cc1)c1ccc(Cl)c(Cl)c1 [TCMDC-137459],-9.34,–
Cc1[nH]c(C)c(-c2ccc(-c3ccc(OC(F)(F)F)cc3)nc2)c(=O)c1Br [TCMDC-136016],67.89,–
O=C(NCC1CCC(CNCCc2ccccc2)CC1)Nc1ccc(Cl)c(Cl)c1 (centres unmarked) [TCMDC-140704],-8.295,–
Cc1cccc2nc(-c3cccc(-c4cccc(CNCc5ccc(S(C)(=O)=O)cc5)c4)c3)[nH]c12.O=C(O)C(F)(F)F [TCMDC-132896],-8.61,–
CC(C)N1CCN(C(CN2CCN(CCCOc3ccc4ccccc4c3)CC2)c2ccc(F)cc2)CC1 (centres unmarked) [TCMDC-135495],83.07,–
FC(F)(F)c1ccc2nc(-c3ccc(-c4cccc(CNCc5ccccc5)c4)cc3)[nH]c2c1 [TCMDC-132704],67.94,–
Fc1ccc(OC2CN(c3nccc(NCc4ccccc4Cl)n3)C2)cc1 [TCMDC-135110],91.97,–
N=C(N=C(NCCCCCCNC(=NC(=N)NCc1ccc(Cl)c(Cl)c1)N1CCCCC1)N1CCCCC1)NCc1ccc(Cl)c(Cl)c1 [TCMDC-131816],118.5,–
Cc1cc(C2CCN(CCCCNC(=O)c3ccc(-c4ccc(C#N)cc4)cc3)CC2)c(C)cc1OCCO [TCMDC-138827],-59.1,–
Cc1cc(=O)c(-c2ccc(Oc3cccc(C(F)(F)F)c3)cc2)c(C)[nH]1 [TCMDC-137536],–,72.24
O=C(Cc1cccc(O)c1)NCC(Cc1ccc(O)cc1)c1ccccc1 (centres unmarked) [TCMDC-138482],7.528,–
Cc1nc2ccc([N+](=O)[O-])cc2c(=O)n1OCc1ccccc1 [TCMDC-131598],18.76,–
CCO[C@H]1CN[C@H](C#Cc2cc3c(Nc4ccc(OCc5cccc(F)c5)c(Cl)c4)ncnc3s2)C1 [TCMDC-135170],22.02,–
CCNCc1ccc(-c2cccc(-c3nc4ccccc4[nH]3)c2)cc1 [TCMDC-132568],85.38,–
CCN(CC)CCN(Cc1ccc(-c2ccc(C(F)(F)F)cc2)cc1)C(=O)Cn1c(CCc2cc(F)cc(F)c2)nc(=O)c2ccccc21 [TCMDC-140956],70.83,–
CN1CCN(c2ccnc3cc4c(cc23)N(Cc2ccccc2)CC4)CC1 [TCMDC-139341],-3.615,–
CCCNCc1ccc(-c2ccc(CNC3Cc4ccccc4C3)cc2)nc1 [TCMDC-141616],6.713,–
O=C(/C=C/c1cccc(Cl)c1)NC1CCC(CN2CCC(c3c[nH]c4ccccc34)CC2)CC1 (centres unmarked) [TCMDC-139700],–,105.2
N=c1c2c(n(Cc3cccc(Cl)c3)c3c1CCC3)CCCC2 [TCMDC-125614],24.77,–
O=C(Nc1ccc(-c2cccc(-c3nc4ccc(F)cc4[nH]3)c2)cc1)Nc1ccc(F)c(F)c1F [TCMDC-133235],-6.689,–
Cc1ccccc1CNc1noc(-c2c(F)cccc2Cl)n1 [TCMDC-133373],21.36,–
CC(=O)Nc1ccc(OCCN(Cc2ccccc2OC(F)(F)F)c2ccc(C(F)(F)F)c(C#N)c2)c(Cl)c1 [TCMDC-132792],45.86,–

SMILES,% Inhibition [%],% Inhibition (% Inhibition) [%]
CC1CN(c2ccc(NC(=O)c3ccc(F)cc3)cc2)CCN1Cc1cccc(F)c1 (stereo not drawn) [TCMDC-135016],10.14,–
Cc1cccc(Nc2nc3nonc3nc2Nc2cccc(Cl)c2Cl)c1C [TCMDC-125806],15.39,–
Cc1sc2nc(CSc3ccccc3)nc(N3CCN(CC(=O)N4CCCC4)CC3)c2c1C [TCMDC-125052],-14.62,–
CCc1ccc(NC(=O)c2ccc(CN3CCCN(Cc4ccc(C)s4)CC3)cc2)cc1 [TCMDC-136449],10.45,–
COc1ccc2nc(/C=C/c3cccc4ccc(C)nc34)[nH]c2c1 [TCMDC-138821],-26.73,–
O=C(Nc1ccc(C(F)(F)F)cc1)c1cccc(S(=O)(=O)NC2CCN(CC3CCCCC3)CC2)c1 [TCMDC-133671],8.091,–
CCN1CCN(c2cc(C)c3cc(NC(=O)c4cccc([N+](=O)[O-])c4)ccc3n2)CC1 [TCMDC-125577],8.914,–
COc1ccc2nccc([C@@H](O)CN3CCC(NCc4ccc5c(n4)NC(=O)CS5)C(F)C3)c2c1 (stereo partly drawn) [TCMDC-141718],-27.67,–
CCNc1cc(C(=O)N[C@@H](Cc2ccccc2)[C@H](O)CNCC(C)C)cc(N2CCCC2=O)c1 [TCMDC-138888],11.22,–
Cc1ccccc1C1CCN(c2ccc(C(=O)Nc3ccccc3)cn2)CC1 [TCMDC-134584],3.597,–
CCCSc1nc2c(c(=O)n1Cc1ccco1)C1(CCCCC1)Cc1ccccc1-2 [TCMDC-123897],-0.1623,–
CS(=O)(=O)c1ccc(OCCCN(Cc2ccccc2C(F)(F)F)c2ccc(C#N)c(C(F)(F)F)c2)cc1 [TCMDC-135467],19.91,–
N#Cc1cccc(CN2CCCN(c3ccc(NC(=O)c4cccs4)cc3)CC2)c1 [TCMDC-134987],-14.58,–
COCc1cc(C)nc2sc(C(=O)Nc3cc(C(C)(C)C)ccc3O)c(N)c12 [TCMDC-125131],1.168,–
O=C(CN1CCN(C(=O)c2ccco2)CC1)Nc1ccc(Br)cc1Cl [TCMDC-124619],-12.46,–
O=C(/C=C/c1cccc(Cl)c1)NC1CCC(CN2CCC(c3c[nH]c4ccccc34)CC2)CC1 (centres unmarked) [TCMDC-139715],–,101.4
Cc1cc(=O)c(-c2ccc(Oc3cccc(C(F)(F)F)c3)cc2)c(C)[nH]1 [TCMDC-133308],–,48.03
CNC(=O)c1cnc(Nc2ccc(OCC(O)CN(C)C)cc2)nc1Nc1cccc(OC(C)C)c1 (centres unmarked) [TCMDC-141389],97.53,–
CCCCNCc1ccc(-c2nc(CN(Cc3ccc(Cl)c(Cl)c3)S(=O)(=O)c3ccc(NC(C)=O)cc3)cs2)cc1 [TCMDC-141597],93.87,–
CC(O)C1CCCCN1C(=O)c1cccc(-c2ccc(-c3nc4ccccc4[nH]3)s2)c1 (centres unmarked) [TCMDC-132332],27.09,–
COc1ccc(CC2(c3ccc(F)cc3)N=C(N)N(CCCc3ccc4c(c3)OCO4)C2=O)cc1 (stereo not drawn) [TCMDC-136540],-15.69,–
Nc1ncc(-c2cn[nH]c2)cc1-c1nc2ccc(Cl)cc2[nH]1 [TCMDC-133560],-7.229,–
